# Experimental data: PubChem BioAssay
# Active and inactive are the calls of the source.
# Columns and labels:
# [1] = system: Plasmodium falciparum Sir2 (PF13_0152, Sir2A); experiment: pfSir2 binders on small-molecule microarrays, primary screen, biochemical, small-molecule microarray, 635 nm fluorescence (AID 1098); settings: small-molecule microarray binding, fluorescence 635 nm; higher = more signal;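 also: score merges spot fluorescence intensity with its signal-to-noise ratio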
# [2] = small-molecule microarray binders of probe aDKK1, primary screen, biochemical, biotinylated probe, 635/667 nm fluorescence (AID 1099); settings: higher = more signal;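 also: score merges 667nm spot fluorescence with signal to noise across triplicate slides; reference of the scale not given here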
# [3] = small-molecule microarray binders of probe aCHRDL2, primary screen, biochemical, biotinylated probe, 635/667 nm fluorescence (AID 1100); settings: higher = more signal
# [4] = splicing luciferase reporter signal modulators, primary screen, spliceosome inhibition project, cell-based, HEK293, splice +/- reporter (AID 1101); settings: luminescence, 24 h, higher = more signal, called active from +8 up or from −8 down;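 also: HEK293 cells carrying a splicing-competent luciferase reporter gene; test concentration not given here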
# [5] = target: Fibroblast growth factor 10 (Homo sapiens) (UniProt O15520); experiment: FGF10 binders on small-molecule microarrays, primary screen, biochemical, small-molecule microarray, 635 nm fluorescence (AID 1102); settings: FGF10 binding, fluorescence 635 nm, higher = more signal
# Fibroblast growth factor 10 (Homo sapiens), sequence (O15520 whole entry, looked up): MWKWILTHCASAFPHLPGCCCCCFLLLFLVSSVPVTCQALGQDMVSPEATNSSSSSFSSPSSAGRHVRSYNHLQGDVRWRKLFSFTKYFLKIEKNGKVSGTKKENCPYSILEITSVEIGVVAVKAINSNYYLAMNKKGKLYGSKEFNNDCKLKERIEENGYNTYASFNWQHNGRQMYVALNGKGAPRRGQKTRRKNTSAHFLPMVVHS
# [6] = system: glycogen synthase kinase-3 (GSK3A per assay name; protocol says GSK3B); experiment: GSK3 binders on small-molecule microarrays, primary screen, biochemical, small-molecule microarray, 635 nm fluorescence, GSK3A (AID 1103); settings: small-molecule microarray binding, fluorescence 635 nm; higher = more signal; also: the record names both GSK3A and GSK3B
# [7] = target: Epidermal growth factor receptor (Homo sapiens) (UniProt P00533); experiment: EGFR binders on small-molecule microarrays, primary screen, biochemical, small-molecule microarray, 635 nm fluorescence (AID 1104); settings: EGFR binding, higher = more signal;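 also: score merges 667 nm emission intensity with spot signal to noise over triplicate slides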
# Epidermal growth factor receptor (Homo sapiens), sequence (P00533 whole entry, looked up): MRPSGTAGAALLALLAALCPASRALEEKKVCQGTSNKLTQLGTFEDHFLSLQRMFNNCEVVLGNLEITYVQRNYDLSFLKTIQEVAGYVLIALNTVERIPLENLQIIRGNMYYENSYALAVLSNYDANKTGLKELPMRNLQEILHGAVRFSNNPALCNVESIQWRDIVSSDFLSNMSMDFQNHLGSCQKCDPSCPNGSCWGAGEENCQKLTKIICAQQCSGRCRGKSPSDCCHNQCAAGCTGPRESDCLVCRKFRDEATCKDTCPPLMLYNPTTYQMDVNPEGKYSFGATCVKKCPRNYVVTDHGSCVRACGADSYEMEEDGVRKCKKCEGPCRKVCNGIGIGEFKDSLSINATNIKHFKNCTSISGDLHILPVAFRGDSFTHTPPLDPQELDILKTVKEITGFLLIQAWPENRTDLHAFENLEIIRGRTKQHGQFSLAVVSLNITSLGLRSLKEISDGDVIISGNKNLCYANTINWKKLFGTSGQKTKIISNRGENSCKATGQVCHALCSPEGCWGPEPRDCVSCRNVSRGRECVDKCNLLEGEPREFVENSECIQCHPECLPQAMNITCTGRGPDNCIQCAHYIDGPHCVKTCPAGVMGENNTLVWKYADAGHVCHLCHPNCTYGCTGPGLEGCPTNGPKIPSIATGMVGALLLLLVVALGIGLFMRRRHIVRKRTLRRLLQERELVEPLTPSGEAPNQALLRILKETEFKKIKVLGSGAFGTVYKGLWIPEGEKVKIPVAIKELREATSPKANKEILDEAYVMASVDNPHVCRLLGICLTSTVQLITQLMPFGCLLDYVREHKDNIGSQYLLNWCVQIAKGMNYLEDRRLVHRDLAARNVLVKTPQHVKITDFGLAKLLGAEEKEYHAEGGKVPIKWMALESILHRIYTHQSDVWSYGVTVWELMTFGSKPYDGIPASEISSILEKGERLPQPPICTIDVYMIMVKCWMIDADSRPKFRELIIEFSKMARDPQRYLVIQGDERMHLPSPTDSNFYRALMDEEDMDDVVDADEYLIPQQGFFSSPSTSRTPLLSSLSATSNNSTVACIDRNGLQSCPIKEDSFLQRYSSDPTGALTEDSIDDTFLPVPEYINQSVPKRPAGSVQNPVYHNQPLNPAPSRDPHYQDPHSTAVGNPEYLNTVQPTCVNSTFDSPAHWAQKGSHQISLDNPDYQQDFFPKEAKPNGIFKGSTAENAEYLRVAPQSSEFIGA
# [8] = target: Follistatin-related protein 3 (Homo sapiens) (UniProt O95633); experiment: FSTL3 binders on small-molecule microarrays, primary screen, biochemical, small-molecule microarray, 635 nm fluorescence (AID 1105); settings: FSTL3 binding, higher = more signal;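 also: score merges emission near 667 nm and signal to noise per printed spot across three slides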
# Follistatin-related protein 3 (Homo sapiens), sequence (O95633 whole entry, looked up): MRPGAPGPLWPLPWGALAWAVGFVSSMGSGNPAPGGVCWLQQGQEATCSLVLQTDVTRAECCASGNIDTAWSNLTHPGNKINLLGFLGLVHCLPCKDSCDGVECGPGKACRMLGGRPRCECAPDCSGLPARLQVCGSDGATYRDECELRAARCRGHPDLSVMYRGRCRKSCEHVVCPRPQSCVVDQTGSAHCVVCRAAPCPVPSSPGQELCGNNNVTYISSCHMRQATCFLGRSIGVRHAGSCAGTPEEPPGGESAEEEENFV
# [9] = target: Dickkopf-related protein 1 (Homo sapiens) (UniProt O94907); experiment: DKK1 binders on small-molecule microarrays, primary screen, biochemical, small-molecule microarray, 635 nm fluorescence scan (AID 1106); settings: DKK1 binding, higher = more signal;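 also: score merges emission near 667 nm with signal to noise over three replicate slides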
# Dickkopf-related protein 1 (Homo sapiens), sequence (O94907 whole entry, looked up): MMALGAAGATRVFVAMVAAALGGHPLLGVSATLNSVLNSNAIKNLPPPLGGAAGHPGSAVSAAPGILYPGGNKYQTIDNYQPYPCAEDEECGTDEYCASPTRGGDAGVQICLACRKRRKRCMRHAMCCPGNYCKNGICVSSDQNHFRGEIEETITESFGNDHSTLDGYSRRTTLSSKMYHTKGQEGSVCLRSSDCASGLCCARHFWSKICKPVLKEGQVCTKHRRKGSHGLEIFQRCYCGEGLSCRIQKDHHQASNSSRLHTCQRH
# [10] = system: Inhibin beta A chain (activin A); experiment: INHBA (activin A) binders on microarrays, primary screen, biochemical, small-molecule microarray, 635 nm fluorescence scan (AID 1107); settings: small-molecule microarray binding, higher = more signal;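 also: mouse activin A protein probed at 4.33 µg/mL on printed slides; score merges bound-protein fluorescence near 667 nm with spot signal-to-noise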
SMILES,composite z-score [1],composite z-score [2],composite z-score [3],z-score [4],composite z-score [5],composite z-score [6],composite z-score [7],composite z-score [8],composite z-score [9],composite z-score [10]
CC(=O)N1Cc2ccccc2C[C@]2(N=C(c3ccc(OCCCO)cc3)O[C@@H]2c2ccccc2)C1=O,1.55,0.835,1.05,-2.31 (inactive),0.897,1.26,0.17,0.33,0.275,0.503
COc1ccc(CCNC(=O)[C@@]2(Sc3ccc(C)cc3)CC(=O)N(Cc3cc(C(F)(F)F)cc(C(F)(F)F)c3)[C@@H]2c2ccc(CO)cc2I)cc1,1.15,0.277,0.901,-0.871 (inactive),-0.447,-0.223,-1.06,-0.0666,-0.744,0.533
CCCNC(=O)[C@@]1(c2ccc([N+](=O)[O-])cc2)CC(=O)N(C2CCCCC2)[C@@H]1c1ccc(CO)cc1I,1.51,0.57,0.796,-0.68 (inactive),0.841,0.705,0.297,0.532,0.214,-0.406
O=C1O[C@@H](c2ccccc2)[C@@H](c2ccccc2)N2[C@@H](c3ccc(O)cc3)[C@]3(C(=O)Nc4ccc(C#CCCO)cc43)[C@@H](C(=O)Nc3nc4ccccc4s3)[C@H]12,0.94,0.0179,0.376,0.344 (inactive),1.17,1.13,0.214,0.545,-0.17,0.0507
CCOC(=O)C1=CC[C@@H](c2ccccc2C(F)(F)F)N(S(=O)(=O)c2ccc(C)cc2)C1,1.23,1.27,1.18,-2.27 (inactive),1.18,0.914,0.29,1.12,-0.144,0.685
CN(C)C(=O)[C@@]1(Cc2ccccc2N=[N+]=[N-])COC(c2ccc(OCCCO)cc2)=N1,1.54,0.764,0.795,-0.545 (inactive),0.629,1.05,0.0428,0.396,-0.239,0.0217
O=C1O[C@@H](c2ccccc2)[C@@H](c2ccccc2)N2[C@@H](c3ccccc3OCCO)[C@]3(C(=O)Nc4ccc(C#CCCO)cc43)[C@@H](C(=O)N3CCN(c4ncccn4)CC3)[C@H]12,0.879,-0.0415,0.225,-1.09 (inactive),0.376,0.649,-0.022,0.315,0.464,-0.055
COc1ccc([Si](C)(C)[C@H]2[C@H](CCO)O[C@@]3(C(=O)N(Cc4cccc(N5CCCCC5=O)c4)c4ccccc43)[C@@H]2C)cc1,1.08,0.176,0.0883,-2.37 (inactive),0.748,0.845,0.525,1.16,0.82,0.861
CCOC(=O)C1=CC[C@@H](c2cc(Cl)ccc2Cl)N(S(=O)(=O)c2ccc(C)cc2)[C@H]1c1ccc(OC)cc1,0.391,0.987,1.13,-0.381 (inactive),0.462,-0.239,-0.36,-0.0732,-0.295,1.56
C=CC[C@]1(C(=O)N(C)C)N=C(c2ccc(OCCCO)cc2)O[C@H]1c1ccccc1N=[N+]=[N-],0.265,0.776,1.14,-0.288 (inactive),0.762,0.346,-0.257,0.859,-0.367,0.889
C=CCOC(=O)[C@H]1[C@@H]2C(=O)O[C@@H](c3ccccc3)[C@@H](c3ccccc3)N2[C@@H](c2ccc(OCCOC(=O)[C@H]3C[C@H]4C(=O)N[C@@H](CCCC[N+](C)(C)C)C(=O)N4[C@H]3c3cccc(OCCO)c3)cc2)[C@]12C(=O)Nc1ccc(I)cc12,1.1,-0.179,-0.0243,0.997 (inactive),0.809,0.701,0.335,0.376,0.763,0.111
COc1ccc([Si](C)(C)[C@@H]2[C@@H](CCO)O[C@]3(C(=O)N(Cc4cccc(N5C(=O)c6ccccc6Oc6ccccc65)c4)c4ccccc43)[C@H]2C)cc1,0.307,0.0163,0.444,-1.19 (inactive),-0.502,-0.735,-0.717,-0.491,-0.812,0.233
COc1ccc(C(O)C2C=CC3C(=O)N(Cc4ccccc4)C(=O)C3N2n2cnnc2)c2ccccc12 (stereo not given),1.83,-0.0611,0.873,-0.781 (inactive),-1.12,0.233,-1.17,0.127,-1.45,0.48
C=CCOC(=O)[C@@H]1[C@H]2C(=O)O[C@H](c3ccccc3)[C@H](c3ccccc3)N2[C@H](c2ccc(OCCOC(=O)[C@H]3C[C@H]4C(=O)N[C@@H](CCCC[N+](C)(C)C)C(=O)N4[C@H]3c3ccc(O)cc3)cc2)[C@@]12C(=O)Nc1ccc(I)cc12,1.6,-0.144,-0.248,-0.178 (inactive),1.46,1.33,1.18,1.51,1.03,0.467
NC(=O)NCC#Cc1ccc2c(c1)[C@]1(C(=O)N2)[C@H](c2ccc(O)cc2)N2[C@H](c3ccccc3)[C@H](c3ccccc3)OC(=O)[C@H]2[C@@H]1C(=O)Nc1nc2ccccc2s1,0.836,0.645,0.985,1.11 (inactive),1.25,0.0394,0.581,1.05,0.666,1.17
CCC[C@@H]1C[C@@]1(CCC)[C@@H](NP(=O)(c1ccccc1)c1ccccc1)c1ccc(Cl)cc1,0.219,0.0536,0.292,-2.26 (inactive),-0.489,-0.965,-0.537,-0.366,0.102,1.18
